# Laboratory results reported in PubChem BioAssay (EPA / NIEHS).
# Inconclusive results are not listed. The source made the active and inactive calls. The calls were made as follows, unless noted: active = hit-call score of the fitted dose curve at least 0.9, where 1 is the maximum; inconclusive = response in the unintended direction; inactive = score below 0.9.
# Molecular target: Estrogen receptor (Homo sapiens) (UniProt P03372)
# Experiment: CCTE_Deisenroth_AIME_384WELL_LUC_Active: CCTE's 384-well Estrogen Receptor Transactivation Assay with AIME metabolic competence (ERTA luciferase; metabolism positive), Deisenroth Lab (AID 2284030)
# Outline: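 Test chemicals (10-point series, 0.002 - 200 uM) were preincubated 2 hours with alginate-immobilized phenobarbital/beta-naphthoflavone-induced male Sprague Dawley rat liver S9; conditioned medium then went onto VM7Luc4E2 breast cells for 24 hour. Luciferase gain-of-signal fitted relative to 17beta-estradiol.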
# Chain of Estrogen receptor (Homo sapiens) (P03372 whole entry, looked up): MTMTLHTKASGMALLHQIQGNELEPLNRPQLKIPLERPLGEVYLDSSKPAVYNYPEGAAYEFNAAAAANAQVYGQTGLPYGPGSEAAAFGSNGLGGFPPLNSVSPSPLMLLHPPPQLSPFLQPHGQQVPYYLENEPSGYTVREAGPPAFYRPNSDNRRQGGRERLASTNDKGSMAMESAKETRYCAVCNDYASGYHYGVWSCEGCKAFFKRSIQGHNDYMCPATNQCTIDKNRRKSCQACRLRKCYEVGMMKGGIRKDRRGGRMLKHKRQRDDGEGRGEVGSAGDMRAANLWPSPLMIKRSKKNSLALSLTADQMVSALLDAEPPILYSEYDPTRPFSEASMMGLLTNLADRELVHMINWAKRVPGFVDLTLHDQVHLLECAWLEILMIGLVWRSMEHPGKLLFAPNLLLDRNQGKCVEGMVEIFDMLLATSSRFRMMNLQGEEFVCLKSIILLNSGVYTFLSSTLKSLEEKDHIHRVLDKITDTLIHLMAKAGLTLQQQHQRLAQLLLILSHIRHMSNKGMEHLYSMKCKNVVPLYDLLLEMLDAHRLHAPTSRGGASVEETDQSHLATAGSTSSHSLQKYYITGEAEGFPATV
Structure (SMILES),outcome,AC50
CCCCOCCOCCOCCO,inactive,
[Na+],inactive,
CCC(C)COC(=O)CC(C)C (stereo not drawn),inactive,
C=CC(C)CCCC(C)(C)O (stereo not drawn),inactive,
O=C(OCc1ccccc1)c1ccccc1O,inactive,
CN(C)C(=O)Nc1ccccc1,inactive,
CCCO,inactive,
CC(C)(C)C1CCC(O)CC1 (stereo not drawn),inactive,
CCCC1CCC(=O)CC1,inactive,
[O-]/[N+](=N\O)c1ccccc1,,72.8 µM (active)
COc1ccc2[nH]cc(CCNC(C)=O)c2c1,inactive,
CCCC[N+](C)(CCCC)CCCC,inactive,
CC(=O)C1=C(C)[C@@H]2C[C@@]3(C1)[C@H](C)CC[C@H]3C2(C)C,,0.000204 µM (active)
CC(=O)c1ccc2ccccc2c1,,74.9 µM (active)
CC(=O)Oc1c(C)c(C)c2c(c1C)CC[C@@](C)(CCC[C@H](C)CCC[C@H](C)CCCC(C)C)O2,inactive,
CC(=O)OC/C=C(C)/C=C/C=C(C)/C=C/C1=C(C)CCCC1(C)C,inactive,
CCCCCCCCOC(=O)c1ccc(O)cc1,inactive,

# System: not listed separately
# Experiment: CCTE_Shafer_MEA_dev_firing_rate_mean: CCTE's Neural Network Formation Assay for Mean Firing Rate, Shafer Lab (AID 2284031; active = hit-call score of the fitted dose curve at least 0.9, where 1 is the maximum; inactive = score below 0.9)
# Experimental: CCTE_Shafer_MEA_dev assay is conducted using Axion Biosystems 48 well microelectrode array (MEA) plates and Maestro recording system. Each well of the MEA plate contains a grid of 16 microelectrodes embedded in the culture surface. Electrically active cells, such as neurons, can be cultured over the electrodes, and electrical activity in these cells can be recorded extracellularly. The spontaneous firing of neurons is captured from each electrode on a microsecond timescale providing both temporally and spatially precise data. […] The CCTE_Shafer_MEA_dev assay uses primary cultures of rat cortical neurons. Recordings are made on days post-plating 5, 7, 9 and 12. As these cultures mature over time, neural networks develop functional activity and form cohesive networks in which electrical activity can be highly coordinated. CCTE_Shafer_MEA_dev_firing_rate_mean is 1 of 19 assay components of the CCTE_Shafer_MEA_dev assay. It measures the frequency of spikes (action potential firings) as the total number of spikes divided by the length of the recording in a microelectrode array (MEA) using Axion Biosystems Maestro 768 channel amplifier with the AxIS adaptive spike detector. The firing rate is averaged across the active electrodes to report a well-mean value. To collapse across multiple recordings made on days post-plating 5, 7, 9 and 12, the trapezoidal area-under-the-curve of the component is calculated.Data from the assay component CCTE_Shafer_MEA_dev_firing_rate_mean was analyzed into 1 assay endpoint. This assay endpoint, CCTE_Shafer_MEA_dev_firing_rate_mean, was analyzed in the negative analysis fitting direction relative to DMSO as the negative control and baseline of activity. Using a type of functional reporter, gain or loss-of-signal activity can be used to understand electrical activity.
# On the day prior to culture, each well was coated thoroughly with 150 uL of 0.05% polyethyleneimine (PEI, Sigma Cat P3143) in 50 mM HEPES (Sigma Cat H7523) at a pH of 8. The plate was incubated at 37C for one hour. PEI was rinsed out with 500 uL of sterile water three times. Plates were stored at 4C until the day of culture. This culture was plated at a seeding density of 1.5 x 10^5 cells/well on a 48-well MEA plate, prepared as described above. Cells were administered via a 25 uL media/laminin ([…]; Sigma Cat L2020-1MG) drop directly onto the microelectrode array, as adding the cells with the laminin results in better attachment than pre-coating with laminin. After 2 hours, an additional 475 uL of cortical media was added and the cells returned to the incubator. Exposure starts at day 0 of plating and is continued over twelve days of network development until the experiment is terminated. Cells are fed with fresh medium on DIV 5 and 9, following the recordings on those days. The entire volume of media in the well is exchanged and any vehicle or compound treatment is renewed. Complete details are found in OP-NHEERL/ISTD/SBB/TJS/2015-03-r0 (available on request, email shafer.tim@epa.gov). Measurement of the electrical activity is non-invasive, and recordings can be made from the same plate over multiple different days of the culture. In cortical neurons, this allows for the measurement of extracellular action potentials over the period during which networks form in the MEA plate.
row,Structure (SMILES),outcome
1,N#CCCNCCC#N,inactive
2,CC(C)Cc1ccc(C(C)C(=O)O)cc1 (stereo not drawn),inactive
3,CCCCC(CC)COC(=O)COc1ccc(Cl)cc1C (stereo not drawn),inactive

# System: not listed separately
# Experiment: CCTE_Shafer_MEA_dev_per_burst_spike_percent: CCTE's Neural Network Formation Assay for Percent of Spikes in a Burst, Shafer Lab (AID 2284032; active = hit-call score of the fitted dose curve at least 0.9, where 1 is the maximum; inactive = score below 0.9)
# Outline: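 Value is trapezoidal AUC over recordings on days 5, 7, 9 and 12 of the well-mean fraction of spikes falling in single-electrode bursts; rat cortical cultures exposed continuously from plating, treatment renewed DIV 5 and 9, fitted downward against DMSO.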
row,Structure (SMILES),outcome
1,N#CCCNCCC#N,inactive
2,CC(C)Cc1ccc(C(C)C(=O)O)cc1 (stereo not drawn),inactive
3,CCCCC(CC)COC(=O)COc1ccc(Cl)cc1C (stereo not drawn),inactive

# System: not listed separately
# Experiment: CCTE_Deisenroth_AIME_384WELL_CTox_Active: Cytotoxicity Assessment (CTOX) in CCTE's 384-well Estrogen Receptor Transactivation Assay with AIME metabolic competence (metabolism positive), Deisenroth Lab (AID 2284037);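 also: chemicals first conditioned 2 h by alginate-bound induced rat liver S9 before cells; activity means signal loss indicating cell death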
# Outline: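 Cytotoxicity in VM7Luc4E2 breast cells, 24 hour, measured as protease-substrate fluorescence loss, after 2-hour metabolic conditioning with induced rat hepatic S9 in alginate microspheres. Concentrations 0.002 - 200 uM, 10 points, bidirectional fitting.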
Structure (SMILES),AC50,outcome
CCCCCCCCCCCCOCCOS(=O)(=O)O,147 µM (active),
CCC(C)COC(=O)CC(C)C (stereo not drawn),,inactive
O=C(OCc1ccccc1)c1ccccc1O,,inactive
CC(C)(C)C1CCC(O)CC1 (stereo not drawn),,inactive
COc1ccc2[nH]cc(CCNC(C)=O)c2c1,,inactive
CC(=O)C1=C(C)[C@@H]2C[C@@]3(C1)[C@H](C)CC[C@H]3C2(C)C,,inactive
CC(=O)c1ccc2ccccc2c1,,inactive
CC(=O)Oc1c(C)c(C)c2c(c1C)CC[C@@](C)(CCC[C@H](C)CCC[C@H](C)CCCC(C)C)O2,,inactive
CC(=O)OC/C=C(C)/C=C/C=C(C)/C=C/C1=C(C)CCCC1(C)C,,inactive

# Molecular target: Estrogen receptor (Homo sapiens) (UniProt P03372)
# Experiment: CCTE_Deisenroth_AIME_384WELL_LUC_Inactive: CCTE's 384-well Estrogen Receptor Transactivation Assay without AIME metabolic competence (ERTA luciferase; metabolism negative), Deisenroth Lab (AID 2284038);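 also: VM7Luc4E2 breast cells given medium preincubated 2 h with S9-free microspheres; hits raise estrogen receptor luciferase signal so potencies reflect agonists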
# Outline: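 VM7Luc4E2 ER transactivation, luciferase bioluminescence after 24 h, using medium pre-incubated 2 h with S9-free alginate microspheres. Concentrations 0.002–200 uM; gain of signal fitted relative to 17beta-estradiol.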
Structure (SMILES),outcome,AC50
CCCCOCCOCCOCCO,inactive,
[Na+],inactive,
CCC(C)COC(=O)CC(C)C (stereo not drawn),inactive,
C=CC(C)CCCC(C)(C)O (stereo not drawn),inactive,
O=C(OCc1ccccc1)c1ccccc1O,,46.4 µM (active)
CN(C)C(=O)Nc1ccccc1,inactive,
CCCO,inactive,
CC(C)(C)C1CCC(O)CC1 (stereo not drawn),inactive,
CCCC1CCC(=O)CC1,inactive,
CCC(=O)OC(C)(C)C1CC=C(C)CC1 (stereo not drawn),inactive,
[O-]/[N+](=N\O)c1ccccc1,,59 µM (active)
COc1ccc2[nH]cc(CCNC(C)=O)c2c1,inactive,
CC(=O)C1=C(C)[C@@H]2C[C@@]3(C1)[C@H](C)CC[C@H]3C2(C)C,,0.000263 µM (active)
CC(=O)c1ccc2ccccc2c1,inactive,
CC(=O)Oc1c(C)c(C)c2c(c1C)CC[C@@](C)(CCC[C@H](C)CCC[C@H](C)CCCC(C)C)O2,inactive,
CC(=O)OC/C=C(C)/C=C/C=C(C)/C=C/C1=C(C)CCCC1(C)C,inactive,
O=C1OC2(c3ccc(O)cc3Oc3cc(O)ccc32)c2ccccc21,inactive,
CCCCCCCCOC(=O)c1ccc(O)cc1,,39.7 µM (active)

# System: not listed separately
# Experiment: CCTE_Deisenroth_AIME_384WELL_CTox_Inactive: Cytotoxicity Assessment (CTOX) in CCTE's 384-well Estrogen Receptor Transactivation Assay without AIME metabolic competence (metabolism negative), Deisenroth Lab (AID 2284039);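 also: cell viability via live-cell protease substrate cleaved to fluorescent probe; cells exposed 24 h to medium preincubated 2 h with alginate-water beads without S9; loss of fluorescence signal means loss of viability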
# Outline: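 VM7Luc4E2 cells, metabolism-negative arm: test chemicals (0.002–200 uM, 10 points) pre-incubated 2 h with alginate-water microspheres, then medium transferred to cells for 24 h. Viability read as protease-substrate cleavage to fluorescent probe; loss-of-signal, bidirectional fitting.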
Structure (SMILES),AC50,outcome
CCCCCCCCCCCCOCCOS(=O)(=O)O,107 µM (active),
C=CC(C)CCCC(C)(C)O (stereo not drawn),,inactive
CN(C)C(=O)Nc1ccccc1,,inactive
CCCC[N+](C)(CCCC)CCCC,,inactive
CC(=O)OC/C=C(C)/C=C/C=C(C)/C=C/C1=C(C)CCCC1(C)C,,inactive

# System: not listed separately
# Experiment: CCTE_Shafer_MEA_dev_active_electrodes_number: CCTE's Neural Network Formation Assay for Number of Active Electrodes, Shafer Lab (AID 2284040)
# Outline: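 Counts electrodes per well firing at least 5 spikes/min, recorded on days 5, 7, 9 and 12 in rat cortical cultures dosed continuously from plating (treatment refreshed DIV 5, 9). Value is the area under the curve over recordings, fitted downward relative to DMSO.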
row,Structure (SMILES),outcome
1,N#CCCNCCC#N,inactive
2,CC(C)Cc1ccc(C(C)C(=O)O)cc1 (stereo not drawn),inactive
3,CCCCC(CC)COC(=O)COc1ccc(Cl)cc1C (stereo not drawn),inactive

# Molecular target: Estrogen receptor (Homo sapiens) (UniProt P03372)
# Experiment: CCTE_Deisenroth_AIME_384WELL_LUC_Shift: CCTE's 384-well Estrogen Receptor Transactivation Assay with AIME metabolic competence data shift (ERTA luciferase; difference in metabolism positive and negative), Deisenroth Lab (AID 2284041; active = hit-call score of the fitted dose curve at least 0.9, where 1 is the maximum; inactive = score below 0.9;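 also: shift is response with S9 minus without S9 so positive means metabolism raised ER signal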)
# Outline: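 Test chemicals (0.002–200 uM, 10-point) were pre-incubated 2 h with alginate microspheres containing phenobarbital/beta-naphthoflavone-induced male Sprague Dawley rat liver S9 or water, then medium was transferred to VM7Luc4E2 cells for 24 h luciferase readout; shift = S9-positive minus S9-negative normalized response.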
Structure (SMILES),outcome,AC50
CCCCOCCOCCOCCO,inactive,
[Na+],inactive,
CCCCCCCCCCCCOCCOS(=O)(=O)O,inactive,
CCC(C)COC(=O)CC(C)C (stereo not drawn),inactive,
C=CC(C)CCCC(C)(C)O (stereo not drawn),inactive,
O=C(OCc1ccccc1)c1ccccc1O,,37.2 µM (active)
CN(C)C(=O)Nc1ccccc1,inactive,
CCCO,inactive,
CC(C)(C)C1CCC(O)CC1 (stereo not drawn),inactive,
CCCC1CCC(=O)CC1,inactive,
CCC(=O)OC(C)(C)C1CC=C(C)CC1 (stereo not drawn),inactive,
[O-]/[N+](=N\O)c1ccccc1,,81 µM (active)
COc1ccc2[nH]cc(CCNC(C)=O)c2c1,inactive,
CCCC[N+](C)(CCCC)CCCC,inactive,
CC(=O)C1=C(C)[C@@H]2C[C@@]3(C1)[C@H](C)CC[C@H]3C2(C)C,,0.000848 µM (active)
CC(=O)c1ccc2ccccc2c1,inactive,
CC(=O)Oc1c(C)c(C)c2c(c1C)CC[C@@](C)(CCC[C@H](C)CCC[C@H](C)CCCC(C)C)O2,inactive,
CC(=O)OC/C=C(C)/C=C/C=C(C)/C=C/C1=C(C)CCCC1(C)C,inactive,
O=C1OC2(c3ccc(O)cc3Oc3cc(O)ccc32)c2ccccc21,inactive,
CCCCCCCCOC(=O)c1ccc(O)cc1,,36.3 µM (active)
